Experimental findings from PubChem BioAssay are described below.

Values without a mark were called inactive.

The assay is described as follows: plasmodial surface anion channel blockers, osmotic lysis – cell-based, P. falciparum Indochina, OD700, 18 h, primary screen (AID 1157). The following applies: P. falciparum Indochina infected erythrocytes, osmotic lysis OD700, 18 h; higher = more signal, called active from +8 up or from −8 down.
Consider `COC(=O)[C@@]1(Cc2ccc(OC)cc2)[C@H]2c3cc(C(=O)N(C)C)n(Cc4ccc(C)o4)c3C[C@H]2CN1C(=O)c1ccccc1`, for which the z-score is 0.594.

`CCCCCN1CC=CC23O[C@@H]4/C=C\CCC(C)OC(=O)C4[C@H]2C(=O)N(C(CO)C(C)C)[C@@H]3C1=O` (some centres undefined): the z-score was 0.699.

With `CCOC(=O)C[C@H]1[C@H](OC(=O)c2ccccc2-c2ccccc2)[C@@H](NC(=O)c2ccc3ccccc3n2)c2cc(OCCCO)ccc2N1C(=O)Cc1ccc(OC)cc1`, the z-score is 0.549.

With `O=C1OCCC/C=C\[C@H]2OC34C=CCN(c5ccc6ccccc6c5)C(=O)[C@H]3N(CCO)C(=O)[C@@H]4C12` (some centres undefined), the z-score was 0.532.

With `O=C1N(Cc2ccccc2)c2ccccc2C[C@]12N=C(c1ccc(OCCCO)cc1)O[C@@H]2c1ccccc1`, the z-score is 2.71.

`O[C@@H](Cc1ccccc1)[C@@H](/C=C/C1CC1)N(CC#Cc1ccccc1)Cc1ccccc1Br`: the z-score was 0.475.

For the compound `O=C(C1N=C(c2ccc(OCCCO)cc2)N(c2ccccc2)O1)N1CCCCC1` (centres undefined), the z-score was 0.423.

Regarding `CC(C)[Si]1(C(C)C)OCc2cc(-c3ccc(-c4ccc(Cl)c(Cl)c4)o3)nc(-c3ccccc3)c21`, the z-score was 0.138.

Consider `COc1ccc([Si](C)(C)[C@@H]2[C@@H](CCO)O[C@]3(C(=O)N(Cc4ccccc4)c4ccc(NC(=O)[C@H](C)O)cc43)[C@H]2C)cc1`, for which the z-score was 1.92.

`COc1cc(NN2C(C(O)c3ccc(N(C)C)cc3)C=CC3C(=O)N(c4ccccc4)C(=O)C32)cc(OC)c1OC` (centres undefined): the z-score is -0.765.

`Cn1cccc1C(O)C1C=CC2C(=O)N(c3ccccc3)C(=O)C2N1Nc1ccccc1` (centres undefined): the z-score is 1.44.

On to `CCOC(=O)C=Cc1cccc(C)c1O`, for which the z-score was -2.11.

Turning to `COC(=O)C1=CC(CCCO)=CC(c2cccs2)N(Cc2cccc(OC(F)(F)F)c2)C=C1C(=O)OC` (centres undefined), the z-score is 0.842.

Take `[N-]=[N+]=Nc1ccccc1[C@@H]1OC(c2ccc(OCCCO)cc2)=N[C@]1(Cc1ccccc1)C(=O)N1CCCCC1`: the z-score was 4.

Consider `C=CCNC(=O)[C@@H]1[C@H]2C(=O)O[C@H](c3ccccc3)[C@H](c3ccccc3)N2[C@H](c2ccc(O)cc2)[C@@]12C(=O)N(C(=O)OCCOC)c1ccc(C#CC3=CCCCC3)cc12`, for which the z-score is 0.313.

On to `CCOC(=O)C[C@H]1[C@H](OC(=O)c2cc3ccccc3oc2=O)[C@@H](NC(=O)CC(C)C)c2cc(OCCCO)ccc2N1C(=O)c1ccc2ccccc2n1`, for which the z-score was 0.647.

In the case of `NCCCCCNC(=O)[C@@H]1C[C@@H]2C(=O)N[C@@H](CCCCN)C(=O)N2[C@@H]1c1ccc(O)cc1`, the z-score was 0.937.

Turning to `CC(C)C(CO)N1C(=O)[C@@H]2C3C(=O)OCCC/C=C\[C@H]3OC23C=CCN(Cn2nnc4ccccc42)C(=O)[C@@H]13` (some centres undefined), the z-score is 0.234.

Regarding `[N-]=[N+]=NCc1ccccc1C[C@@]1(C(N)=O)N=C(c2ccc(OCCCO)cc2)O[C@@H]1c1ccccc1`, the z-score was 2.58.

Take `CCOC(=O)C[C@H]1[C@H](OC(=O)c2ccc(C(=O)c3ccccc3)cc2)[C@@H](NC(=O)CC(C)C)c2cc(OCCCO)ccc2N1C(=O)c1ccccc1`: the z-score was 0.26.

`CC(C)[Si](C#C[Si](C(C)C)(C(C)C)C(C)C)(O[C@H](c1ccccc1)c1cn(Cc2ccccc2)nn1)C(C)C`: the z-score was 0.136.

Turning to `COC(=O)C/C=C/C[C@]1(O)C(=O)N(C)c2ccccc21`, the z-score was -1.87.

For the compound `CN1C(=O)C2C=CC(C(O)c3cccn3C)N(Nc3ccc([N+](=O)[O-])cc3[N+](=O)[O-])C2C1=O` (centres undefined), the z-score was 1.17.

With `C=CCN1Cc2ccccc2[C@@H]2OC(c3ccc(OCCCO)cc3)=N[C@]2(CC=C)C1=O`, the z-score is 1.33.

As to `CCCC=C(CCC)[C@@H](NP(=O)(c1ccccc1)c1ccccc1)c1ccc(-c2ccccc2)cc1`, the z-score was 0.96.

`C=C(COC)C(=O)CC[C@@H](OC(C)=O)c1cccc(OCCO)c1`: the z-score was 0.529.

As to `CCOC(=O)C1=CC[C@@H](c2ccccc2F)N(S(=O)(=O)c2ccc(C)cc2)[C@H]1c1ccccc1`, the z-score is 0.338.

For the compound `O=C1O[C@H](c2ccccc2)[C@H](c2ccccc2)N2[C@H]1[C@@H](C(=O)O)[C@]1(C(=O)Nc3ccc(C#CCCO)cc31)[C@H]2c1ccccc1OCCO`, the z-score was 0.173.

`COc1cc2c(cc1O)C(C1CC1)N(C)CC2` (centres undefined): the z-score was 0.573.
